We go through 8 compounds from PubChem BioAssay (NCI).

This is part of a sample that, as a whole, favours compounds with a hit. Of some 83,000 tested, about 20% had one in any assay.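 Plates (96-well) were seeded with cells, treated with compound at one concentration, and incubated for 48 hours before percent growth was determined.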 Unmarked numbers belong to inactive results. Calls of active or inactive are those of the source. How the source made its calls: active means growth percent below 10; inactive means the rest.

Some test systems named below: NCI-H23 lung; NCI-H226 lung; NCI-H322M lung; HOP-62 NSCLC; NCI-H460 lung; NCI-H522 lung; A549/ATCC NSCLC; 786-0 renal; COLO 205 colon; DU-145 prostate; K-562 leukemia; MALME-3M melanoma; MDA-MB-231 breast; RXF 393 renal; SF-268 CNS; SF-295 CNS; SF-539 CNS; UACC-257 melanoma; M14 melanoma.
What all share (assay): NCI-60 one-dose screen, 48 h (100 = growth as untreated, 0 = no growth, -100 = all killed)
Holding throughout (conditions): 10 µM unless noted

For `COc1c(F)ccc(C(=O)Nc2ccc3nc(NC(=O)C4CCCN(S(=O)(=O)c5cccc(Br)c5)C4)sc3c2)c1F` (configuration not stated), the growth is 96.3% with NCI-H23 lung; 88.4% with NCI-H226 lung; 94% in the assay on NCI-H322M lung; 107% with HOP-62 NSCLC; 80.3% in the assay with NCI-H460 lung; 78.9% in the assay with NCI-H522 lung. In addition, the growth was 75.6% in the assay with A549/ATCC NSCLC; 70% in the assay on 786-0 renal; 86.4% with COLO 205 colon; 91.4% with DU-145 prostate; 60.2% in the assay on K-562 leukemia; 99.4% with MALME-3M melanoma. In addition, the growth is 90.7% with MDA-MB-231 breast; -3.33% (active) in the assay with RXF 393 renal; 69.7% with SF-268 CNS; 84.5% with SF-295 CNS; 74.5% in the assay with SF-539 CNS; 92.4% in the assay with UACC-257 melanoma. Moreover, the growth with M14 melanoma is 87.2%.

Take `CCOC(=O)c1ccc(Nc2nc(NN)nc(-c3ccc(F)cc3)c2C#N)cc1`: the growth with NCI-H23 lung is 110%; in the assay with NCI-H226 lung it was 116%; in the assay on NCI-H322M lung, 109%; in the assay with HOP-62 NSCLC it was 103%; in the assay with NCI-H460 lung it was 112%; in the assay on NCI-H522 lung it was 98.5%. The growth was 105% in the assay on A549/ATCC NSCLC; 103% in the assay with 786-0 renal; 119% with COLO 205 colon; 113% with DU-145 prostate; 32.2% in the assay with K-562 leukemia; 98.5% with MALME-3M melanoma. The growth in the assay with MDA-MB-231 breast is 76.7%; in the assay with RXF 393 renal, 142%; in the assay on SF-268 CNS it was 109%; with SF-295 CNS it was 97.8%; in the assay with SF-539 CNS, 104%; in the assay on UACC-257 melanoma, 103%. Besides, in the assay on M14 melanoma, the growth was 98%.

With `C=C1CCC2C3(C)COC(c4ccccc4)OC3CCC2(C)C1CC(NCc1ccccc1)C1=CCOC1=O` (configuration not stated), the growth in the assay on NCI-H23 lung is 80.8%; with NCI-H226 lung, 63.6%; with NCI-H322M lung, 90.8%; in the assay with HOP-62 NSCLC, 85.1%; in the assay with NCI-H460 lung, 97%; in the assay on NCI-H522 lung, 77.6%. In addition, the growth is 75.9% with A549/ATCC NSCLC; 79.3% with 786-0 renal; 88.3% in the assay on COLO 205 colon; 98.7% in the assay on DU-145 prostate; 58.8% in the assay with K-562 leukemia; 92.4% with MALME-3M melanoma. Moreover, the growth with MDA-MB-231 breast was 71.5%; with RXF 393 renal, 78.5%; in the assay with SF-268 CNS, 82.4%; in the assay with SF-295 CNS it was 72%; with SF-539 CNS, 89.2%; with UACC-257 melanoma it was 71.7%. Moreover, the growth with M14 melanoma is 76%.

As to `Cn1cc(-c2cc3nc(-c4cn(C)c5ncc(Br)cc45)cc(N)n3n2)c2ccccc21`, the growth in the assay on NCI-H23 lung was -22.5% (active); in the assay with NCI-H226 lung it was -2.09% (active); in the assay on NCI-H322M lung it was -20.2% (active); with HOP-62 NSCLC, -34.5% (active); in the assay with NCI-H460 lung, -54.6% (active); with NCI-H522 lung, -70.6% (active). The growth in the assay with A549/ATCC NSCLC is 2.3% (active); in the assay on 786-0 renal it was -87.7% (active); with COLO 205 colon, -81.4% (active); in the assay with DU-145 prostate it was 16.1%; with K-562 leukemia, -30% (active); with MALME-3M melanoma, -85.2% (active). The growth in the assay on MDA-MB-231 breast was -64.7% (active); in the assay on RXF 393 renal, -74% (active); with SF-268 CNS, 11.8%; in the assay on SF-295 CNS it was -60.2% (active); in the assay with SF-539 CNS it was -90.2% (active); in the assay with UACC-257 melanoma, -77.4% (active). The growth in the assay on M14 melanoma is -72.6% (active).

Take `CN(C)c1nc(NCCNS(=O)(=O)c2ccc(C(=O)/C=C/c3ccc(C(F)(F)F)cc3)cc2)nc(Nc2ccc(F)cc2)n1`: the growth in the assay with NCI-H23 lung was -5.94% (active); with NCI-H226 lung, -48.9% (active); with NCI-H322M lung it was 27.7%; in the assay on HOP-62 NSCLC it was 68.7%; in the assay with NCI-H460 lung, -19.6% (active); with NCI-H522 lung, -79.7% (active). For the same compound, the growth is 10.1% in the assay on A549/ATCC NSCLC; -75.7% (active) with 786-0 renal; -47.5% (active) in the assay on COLO 205 colon; 6.99% (active) in the assay with DU-145 prostate; -1.07% (active) in the assay on K-562 leukemia; -2.41% (active) in the assay with MALME-3M melanoma. In addition, the growth in the assay on MDA-MB-231 breast is -74.2% (active); in the assay with RXF 393 renal, -81.4% (active); with SF-268 CNS, 21.6%; with SF-295 CNS it was -14.6% (active); with SF-539 CNS, -97.5% (active); with UACC-257 melanoma, 23.7%. Moreover, in the assay with M14 melanoma, the growth is -48.3% (active).

On to `COc1cc(OC)c2c3nc4cc(C)c(C)cc4nc3n(CCN(C)C)c2c1`, for which the growth in the assay on NCI-H23 lung was 67.4%; in the assay with NCI-H226 lung, 72.4%; in the assay with NCI-H322M lung, 73.3%; in the assay on HOP-62 NSCLC, 70.9%; in the assay with NCI-H460 lung, 53.7%; in the assay with NCI-H522 lung, 56.2%. The growth in the assay on A549/ATCC NSCLC was 8.98% (active); with 786-0 renal, 50.7%; in the assay on COLO 205 colon it was 48.4%; in the assay with DU-145 prostate it was 60.4%; in the assay with K-562 leukemia, 1.64% (active); with MALME-3M melanoma it was -36.1% (active). Moreover, the growth is 38% in the assay on MDA-MB-231 breast; -18.4% (active) in the assay with RXF 393 renal; 86.2% in the assay on SF-268 CNS; 53.7% in the assay on SF-295 CNS; -83.5% (active) with SF-539 CNS; 101% in the assay with UACC-257 melanoma. Moreover, in the assay with M14 melanoma, the growth is 47.9%.

Turning to `CCCCCCCS(=O)(=O)N1CCCC(C(=O)Nc2nc3ccc(NC(=O)c4ccc(F)c(OC)c4F)cc3s2)C1` (configuration not stated), the growth in the assay on NCI-H23 lung was 27.3%; in the assay on NCI-H226 lung, 31.8%; in the assay on NCI-H322M lung, 77.7%; in the assay on HOP-62 NSCLC it was 60.8%; in the assay on NCI-H460 lung, 69.7%; with NCI-H522 lung, 24.7%. For the same compound, the growth in the assay on A549/ATCC NSCLC was 60.5%; with 786-0 renal, 50%; in the assay on COLO 205 colon it was 82.9%; in the assay on DU-145 prostate, 63.5%; in the assay with K-562 leukemia, 61.8%; in the assay with MALME-3M melanoma, 35.4%. Moreover, the growth with MDA-MB-231 breast is 14.7%; with RXF 393 renal it was -48.1% (active); in the assay on SF-268 CNS, 63.1%; in the assay with SF-295 CNS, 48.7%; in the assay with SF-539 CNS it was 25.8%; with UACC-257 melanoma, 69%. Besides, the growth in the assay with M14 melanoma was 72.5%.

For the compound `O=C(CN1C(=O)/C(=C/c2ccccc2Cl)SC1=S)N1CCOCC1`, the growth in the assay with NCI-H23 lung is 98%; in the assay with NCI-H226 lung, 77.9%; with NCI-H322M lung, 95.3%; with HOP-62 NSCLC, 116%; in the assay with NCI-H460 lung, 107%; with NCI-H522 lung it was -74.8% (active). Also, the growth was 97.8% with A549/ATCC NSCLC; 80.4% with 786-0 renal; 100% in the assay with COLO 205 colon; 78.1% with DU-145 prostate; 27% in the assay on K-562 leukemia; 76.3% in the assay on MALME-3M melanoma. Moreover, the growth was 94.3% in the assay with MDA-MB-231 breast; 77.4% in the assay with RXF 393 renal; 106% with SF-268 CNS; 107% in the assay with SF-295 CNS; 91.7% with SF-539 CNS; 94.3% in the assay with UACC-257 melanoma. Also, the growth with M14 melanoma is 85.3%.
